Results reported in PubChem BioAssay (NCATS).
Inconclusive results are not listed. Active and inactive are the calls of the source. Unless noted, the call rests on the fitted dose curve; in most records, active means well fitted curve in either direction with a large enough effect (not every such curve was filed as active); inconclusive means small, poorly fitted or top-dose-only effect, or another doubt; inactive means flat fitted curve, though single readings scatter.

Tests used:
[1] = target: Lysosomal acid glucosylceramidase (Homo sapiens) (UniProt P04062); experiment: Glucocerebrosidase-p2 (AID 348; in the data active means potency below about 10 µM; further: potency means the concentration at half of the fitted maximal effect); details: purified GBA, blue fluorogenic substrate, 40 min
Outline: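 Compounds titrated from 0.6 nM upwards against 0.2 nM enzyme in pH 5.9 citric acid/KH2PO4, taurocholate, tween-20; blue fluorogenic substrate 80 uM, 40 min room temperature, stopped and read Ex 365/Em 440 for AC50.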

[2] = NFAT Signaling Pathway (AID 444); details: Jurkat NFAT-bla M1, carbachol, beta-lactamase ratio, 5 h; at 7.69 µM (top of the series) unless noted;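 further: carbachol stimulus at about its EC50 of 1 µM final; on the % scale 0 is the no-effect control and ±100 the full control effect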
Outline: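 Jurkat cells carrying an NFAT-driven β-lactamase reporter and co-transfected muscarinic M1 receptor were treated with compound plus carbachol (1 uM final, an EC50 level) for 5 h at 37 °C. CCF4 loading followed for 1 h at RT; 460/530 nm ratio gave %activity.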

[3] = Stat Signaling Pathway (AID 446); details: ME-180 (cervical carcinoma) SIE beta-lactamase reporter, IL-6 stimulated, 5 h; at 7.69 µM (top of the series) unless noted;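 further: ME-180 cervical cancer cells given 40 pM IL-6 alongside compound; SIE-controlled beta-lactamase reporter measured as 460/530 nm FRET emission ratio; on the % scale 0 is the no-effect control and ±100 the full control effect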
Outline: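 IL-6/STAT signaling read in ME-180 cells via an SIE beta-lactamase reporter. Stimulus was 40 pM IL-6 (its AC50) for 5 hrs, so both activation and inhibition register.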

[4] = target: Glucocorticoid receptor (Homo sapiens) (UniProt P04150); experiment: GR-GFP Redistribution (AID 450;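 active means compounds whose dose series gives a full or clear partial fitted curve of increased nuclear translocation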; further: potency means the concentration at half of the fitted maximal effect); details: U2OS GR-GFP nuclear translocation, laser cytometry, 2 h
[5] = target: Glucocorticoid receptor (Homo sapiens) (UniProt P04150); experiment: GR-EFC Redistribution (AID 451; calls by dose curve; further: potency means the concentration at half of the fitted maximal effect); details: CHO-K1 GR-EFC translocation, beta-gal luminescence, 2 h
Outline: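 CHO-K1 cells stably expressing nuclear-localized β-gal enzyme acceptor and GR fused C-terminally to the enzyme donor fragment; ligand-driven nuclear translocation restores β-gal by complementation. Compounds titrated up to 46 uM final, 2 h at 37 °C; luminescence read.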

[6] = target: Mitogen-activated protein kinase 10 (Mus musculus) (UniProt Q61831); experiment: JNK3 AlphaScreen Assay (AID 530); details: JNK3 lysate, c-Jun phosphorylation; series mostly up to 11.4 µM;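 further: kinase came from lysate of stimulated human HepG2 cells; signal reports phosphorylation of biotinylated GST-cJun 1-79 at Ser73 with 10 µM ATP; on the % scale 0 is the no-effect control and ±100 the full control effect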
Outline: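 Inhibitors reduce antibody binding to phosphorylated biotin-cJun, lowering AlphaScreen luminescence. Lysates from HepG2 cells pre-activated by IL-1beta plus TNF-alpha supplied JNK3; compounds were titrated.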

[7] = target: 3',5'-cyclic-AMP phosphodiesterase 4B (Homo sapiens) (UniProt Q07343); experiment: qHTS Assay for Inhibitors of PDE-IV (AID 607; active means well fitted activation curve with a large enough effect in the main read-out, with a control signal flat, not every such curve was filed as active; further: % of control where 0% means no effect); details: HEK293 ACTOne CNG channel cells, membrane potential fluorescence; series mostly up to 22.9 µM
Outline: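 Live HEK293 cells with a modified cyclic nucleotide-gated (CNG) channel report intracellular cAMP via membrane-potential dye fluorescence (ex 535/em 590 nm). Endogenous PDE-IV was targeted. Compounds were tested at up to 22.9 uM final; RO 20-1724 100 uM served as control.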

[8] = target: Cytochrome P450 2D6 (Homo sapiens) (UniProt P10635); experiment: qHTS Assay for Inhibitors and Substrates of Cytochrome P450 2D6 (AID 891; active means well fitted curve in the direction sought with a large enough effect; an effect the other way counts as inactive or inconclusive; further: potency means the concentration at half of the fitted maximal effect; nearly all actives have a fitted effect of over 60% in size); details: recombinant CYP2D6, luciferin-ME EGE luminescence; series mostly up to 11.4 µM
Outline: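 Human CYP2D6 (5 nM) with 30 uM Luciferin-ME EGE (at Km) in 100 mM KPO4, compound preincubated 10 min, then NADPH regeneration system for 60 min at room temperature. Luciferin read by luminescence; normalized to 1.43 uM quinidine.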

[9] = target: Cytochrome P450 1A2 (Homo sapiens) (UniProt P05177); experiment: p450-cyp1a2 (AID 410; calls by dose curve; further: potency means the concentration at half of the fitted maximal effect;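 on activity change, negative = inhibition: -100% = full effect of reference inhibitor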); details: recombinant CYP1A2, luciferin-ME demethylation, luminescence; series mostly up to 11.4 µM
Outline: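 20nM CYP1A2 with 100uM Luciferin-ME (at Km) in 100mM KPO4; compound preincubated 10 min, NADPH regeneration added, 60 min at room temperature. Luciferin quantified by luminescence after detection reagent; normalized to 57 uM furafylline.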

[10] = target: Guanine nucleotide-binding protein G(i) subunit alpha-1 (Homo sapiens) (UniProt P63096); experiment: qHTS Assay for Inhibitors of RGS12 GoLoco Motif Activity (Green Fluorophore) (AID 879; active means well fitted curve in the direction sought with a large enough effect; an effect the other way counts as inactive or inconclusive;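 further: 0% = labeled peptide with Gαi1 and full inhibition = labeled peptide alone without protein; negative values mean loss of peptide binding seen as reduced polarization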); details: Galphai1/FITC-RGS12 GoLoco peptide, fluorescence polarization; series mostly up to 57.1 µM
Outline: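 Fluorescence polarization assay: 50 nM Gαi1 with 10 nM FITC-labeled RGS12 GoLoco peptide in 10 mM Tris pH 7.5, 150 mM NaCl, 0.1 mM GDP, 0.05% NP40, 10 min at room temperature with compound.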

[11] = target: Cytochrome P450 2C19 (Homo sapiens) (UniProt P33261); experiment: qHTS Assay for Inhibitors and Substrates of Cytochrome P450 2C19 (AID 899; active means well fitted curve in the direction sought with a large enough effect; an effect the other way counts as inactive or inconclusive; further: on the % scale 0 is the no-effect control and ±100 the full control effect; nearly all actives have a fitted effect of over 60% in size); details: recombinant CYP2C19, luciferin-H EGE luminescence; series mostly up to 11.4 µM
Outline: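 In 50mM KPO4, the reaction held 5nM enzyme and KM-level (10uM) Luciferin-H EGE; it ran 60 min at 37C after NADPH regeneration and a 10 min compound preincubation. Luminescence values were scaled to 57uM ketoconazole as complete inhibition.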

[12] = qHTS Assay for Identification of Small Molecule Agonists for Thrombopoietin (TPO) Signaling Pathway (AID 917; active means well fitted curve in the direction sought with a large enough effect; an effect the other way counts as inactive or inconclusive; further: on the % scale 0 is the no-effect control and ±100 the full control effect); details: TPO signaling pathway reporter cells, agonist qHTS, stimulated with TPO at its EC50; series mostly up to 38.5 µM
Outline: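 Activators of TPO signaling were sought in murine Ba/F3 cells transfected with the human receptor, using a luciferase gene driven by the Glycoprotein IIb promoter; 24-hr compound exposure at 37 C alongside 26 pM TPO, in IL-3-free medium.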

[13] = target: Pyruvate kinase (Leishmania mexicana) (UniProt Q27686); experiment: qHTS Validation Assay for Inhibitors of Leishmania Mexicana Pyruvate Kinase (AID 945; active means well fitted curve in the direction sought with a large enough effect; an effect the other way counts as inactive or inconclusive;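 further: 0% = DMSO only neutral control wells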); details: purified L. mexicana pyruvate kinase, enzyme activity, E451W mutant enzyme; series mostly up to 57.5 µM
Outline: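 Read-out: luminescence from PKLight stop/detection reagent, data normalized to DMSO. Reaction: 0.2 nM E451W LmPYK, 0.5 mM PEP, 0.1 mM ADP, pH 7.2, 1 h room temperature.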

[14] = target: Pyruvate kinase PKM (Homo sapiens) (UniProt P14618); experiment: qHTS Assay for Activators of Human Muscle Pyruvate Kinase (AID 954; active means well fitted curve in the direction sought with a large enough effect, not every such curve was filed as active;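 further: 0% = uninhibited enzyme and -100% = no enzyme or full thiadiazolimine inhibition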); details: purified human muscle pyruvate kinase, luciferase-coupled luminescence, 1 h; series mostly up to 57.5 µM
Outline: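 Enzyme was run at intermediate activity so both inhibitors and activators could be detected. ATP formed from ADP and PEP by 0.1 nM human PKM2 during a 1 h room-temperature incubation was quantified by coupled luciferase luminescence.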

[15] = target: Alpha-galactosidase A (Homo sapiens) (UniProt P06280); experiment: Counterscreen for Glucocerebrosidase Inhibitors: qHTS Assay for Human alpha-Galactosidase at pH 4.5 (AID 992; active means well fitted curve in the direction sought with a large enough effect; an effect the other way counts as inactive or inconclusive; further: 0% is about no effect); details: purified enzyme, fluorogenic substrate; series mostly up to 76.9 µM
Outline: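 Read-out is 4-methylumbelliferone fluorescence (365 nm excitation, 440 nm emission) after a pH 10 NaOH/glycine stop. Reactions held 2 nM enzyme and 80 uM substrate at pH 4.5 for 20 min at room temperature.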

[16] = target: alpha-glucosidase (Oryza sativa, rice) (UniProt Q653V4); experiment: Counterscreen for Glucocerebrosidase Inhibitors: qHTS Assay for Rice alpha-Glucosidase at pH 5.0 (AID 997; active means well fitted curve in the direction sought with a large enough effect; an effect the other way counts as inactive or inconclusive;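 further: 0% = full activity with enzyme and -100% = basal without enzyme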); details: rice alpha-glucosidase enzyme activity; series mostly up to 76.9 µM
Outline: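 Rice alpha-glucosidase (4 nM final) with 400 uM 4-methylumbelliferyl-alpha-D-glucopyranoside in citrate buffer pH 5.0, 20 min at room temperature, stopped at pH 10; fluorescence 365/440 nm, compounds 0.7 nM–77 uM, AC50 from Hill fits.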

[17] = target: Cytochrome P450 3A4 (Homo sapiens) (UniProt P08684); experiment: qHTS Assay for Activators of Cytochrome P450 3A4 (AID 885; active means well fitted curve in the direction sought with a large enough effect; an effect the other way counts as inactive or inconclusive; further: nearly all actives have a fitted effect of over 65% in size); details: recombinant CYP3A4, Luciferin-PPXE luminescence, 60 min; series mostly up to 11.4 µM
Outline: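 Quantitative HTS format: compounds preincubated with 20nM human CYP3A4 and Luciferin-PPXE substrate at KM, reaction started by NADPH regeneration, stopped after 60 min, luciferase luminescence read 20 min later.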

Chain of Glucocorticoid receptor (Homo sapiens) (P04150 whole entry, looked up, the tested form may be a part): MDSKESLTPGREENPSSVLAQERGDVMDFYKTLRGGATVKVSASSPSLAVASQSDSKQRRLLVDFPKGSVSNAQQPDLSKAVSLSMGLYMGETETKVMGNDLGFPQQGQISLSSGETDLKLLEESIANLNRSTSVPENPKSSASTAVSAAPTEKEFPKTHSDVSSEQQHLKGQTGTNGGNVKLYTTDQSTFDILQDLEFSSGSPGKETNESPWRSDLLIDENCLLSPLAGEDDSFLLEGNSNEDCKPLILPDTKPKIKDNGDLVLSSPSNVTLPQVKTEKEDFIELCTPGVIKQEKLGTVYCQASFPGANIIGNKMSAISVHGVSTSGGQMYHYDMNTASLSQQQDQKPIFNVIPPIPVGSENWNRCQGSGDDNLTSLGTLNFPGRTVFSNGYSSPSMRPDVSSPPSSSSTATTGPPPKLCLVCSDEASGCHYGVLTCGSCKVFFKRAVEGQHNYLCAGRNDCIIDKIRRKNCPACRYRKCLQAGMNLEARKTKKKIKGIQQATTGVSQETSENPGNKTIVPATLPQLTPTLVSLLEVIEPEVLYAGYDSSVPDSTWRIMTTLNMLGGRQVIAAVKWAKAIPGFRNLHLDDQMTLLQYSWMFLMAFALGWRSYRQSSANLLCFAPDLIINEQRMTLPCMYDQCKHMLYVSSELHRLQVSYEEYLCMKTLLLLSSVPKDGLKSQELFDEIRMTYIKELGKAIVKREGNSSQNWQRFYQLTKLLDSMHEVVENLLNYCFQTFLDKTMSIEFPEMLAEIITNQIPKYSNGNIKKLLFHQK
Chain of Lysosomal acid glucosylceramidase (Homo sapiens) (P04062 whole entry, looked up): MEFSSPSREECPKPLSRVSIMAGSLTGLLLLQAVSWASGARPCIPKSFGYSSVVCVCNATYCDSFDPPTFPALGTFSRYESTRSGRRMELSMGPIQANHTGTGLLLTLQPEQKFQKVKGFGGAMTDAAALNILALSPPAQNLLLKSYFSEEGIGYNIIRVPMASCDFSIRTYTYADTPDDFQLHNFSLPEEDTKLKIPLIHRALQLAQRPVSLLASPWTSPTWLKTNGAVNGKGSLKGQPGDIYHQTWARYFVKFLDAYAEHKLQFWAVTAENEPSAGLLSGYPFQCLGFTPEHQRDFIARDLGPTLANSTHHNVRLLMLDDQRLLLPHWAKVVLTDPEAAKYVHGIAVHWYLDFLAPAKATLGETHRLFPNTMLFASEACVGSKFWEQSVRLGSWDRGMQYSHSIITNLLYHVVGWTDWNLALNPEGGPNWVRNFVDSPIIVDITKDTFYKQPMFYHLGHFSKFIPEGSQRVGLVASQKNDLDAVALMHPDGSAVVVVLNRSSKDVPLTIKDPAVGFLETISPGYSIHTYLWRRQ
Chain of Cytochrome P450 1A2 (Homo sapiens) (P05177 whole entry, looked up): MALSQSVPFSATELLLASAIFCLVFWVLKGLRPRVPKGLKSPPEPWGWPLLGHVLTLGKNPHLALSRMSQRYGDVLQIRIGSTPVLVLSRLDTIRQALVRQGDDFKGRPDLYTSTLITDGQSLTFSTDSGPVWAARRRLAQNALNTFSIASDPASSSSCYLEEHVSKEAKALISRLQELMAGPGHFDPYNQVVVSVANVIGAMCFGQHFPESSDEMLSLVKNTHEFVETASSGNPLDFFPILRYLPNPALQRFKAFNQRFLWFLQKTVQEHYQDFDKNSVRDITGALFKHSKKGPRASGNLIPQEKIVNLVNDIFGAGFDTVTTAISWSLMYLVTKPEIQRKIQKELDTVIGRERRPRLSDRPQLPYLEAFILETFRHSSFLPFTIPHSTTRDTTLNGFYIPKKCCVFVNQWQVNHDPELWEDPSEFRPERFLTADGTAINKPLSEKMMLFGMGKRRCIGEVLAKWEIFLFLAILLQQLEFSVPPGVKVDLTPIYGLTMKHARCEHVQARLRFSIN
Chain of 3',5'-cyclic-AMP phosphodiesterase 4B (Homo sapiens) (Q07343 whole entry, looked up): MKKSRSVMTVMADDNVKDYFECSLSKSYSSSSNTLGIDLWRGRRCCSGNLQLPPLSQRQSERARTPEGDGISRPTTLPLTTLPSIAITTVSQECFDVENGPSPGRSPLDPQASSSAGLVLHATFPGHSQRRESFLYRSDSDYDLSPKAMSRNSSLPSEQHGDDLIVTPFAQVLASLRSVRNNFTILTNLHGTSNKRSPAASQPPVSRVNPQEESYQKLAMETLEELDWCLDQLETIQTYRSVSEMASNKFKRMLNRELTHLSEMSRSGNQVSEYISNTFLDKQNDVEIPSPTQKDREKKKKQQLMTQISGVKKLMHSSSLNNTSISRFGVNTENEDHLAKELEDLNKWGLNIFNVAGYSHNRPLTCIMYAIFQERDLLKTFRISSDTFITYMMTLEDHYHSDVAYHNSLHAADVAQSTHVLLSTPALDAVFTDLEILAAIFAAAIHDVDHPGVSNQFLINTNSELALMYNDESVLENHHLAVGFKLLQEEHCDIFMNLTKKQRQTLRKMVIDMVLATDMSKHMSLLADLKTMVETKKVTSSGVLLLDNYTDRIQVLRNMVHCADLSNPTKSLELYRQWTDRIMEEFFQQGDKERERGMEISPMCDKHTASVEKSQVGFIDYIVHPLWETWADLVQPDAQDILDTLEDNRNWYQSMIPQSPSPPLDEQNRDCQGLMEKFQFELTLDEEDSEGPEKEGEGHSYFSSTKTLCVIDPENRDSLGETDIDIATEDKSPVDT
Chain of Guanine nucleotide-binding protein G(i) subunit alpha-1 (Homo sapiens) (P63096 whole entry, looked up): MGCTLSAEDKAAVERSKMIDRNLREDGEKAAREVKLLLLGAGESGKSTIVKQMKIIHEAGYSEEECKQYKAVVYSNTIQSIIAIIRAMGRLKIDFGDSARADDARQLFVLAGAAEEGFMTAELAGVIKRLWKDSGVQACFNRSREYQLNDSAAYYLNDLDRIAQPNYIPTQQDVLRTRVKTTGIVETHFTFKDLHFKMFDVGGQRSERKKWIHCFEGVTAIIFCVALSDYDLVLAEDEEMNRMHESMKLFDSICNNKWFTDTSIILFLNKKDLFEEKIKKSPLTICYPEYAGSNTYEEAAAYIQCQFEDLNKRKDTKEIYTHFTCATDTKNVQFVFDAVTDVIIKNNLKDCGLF
Chain of Pyruvate kinase PKM (Homo sapiens) (P14618 whole entry, looked up): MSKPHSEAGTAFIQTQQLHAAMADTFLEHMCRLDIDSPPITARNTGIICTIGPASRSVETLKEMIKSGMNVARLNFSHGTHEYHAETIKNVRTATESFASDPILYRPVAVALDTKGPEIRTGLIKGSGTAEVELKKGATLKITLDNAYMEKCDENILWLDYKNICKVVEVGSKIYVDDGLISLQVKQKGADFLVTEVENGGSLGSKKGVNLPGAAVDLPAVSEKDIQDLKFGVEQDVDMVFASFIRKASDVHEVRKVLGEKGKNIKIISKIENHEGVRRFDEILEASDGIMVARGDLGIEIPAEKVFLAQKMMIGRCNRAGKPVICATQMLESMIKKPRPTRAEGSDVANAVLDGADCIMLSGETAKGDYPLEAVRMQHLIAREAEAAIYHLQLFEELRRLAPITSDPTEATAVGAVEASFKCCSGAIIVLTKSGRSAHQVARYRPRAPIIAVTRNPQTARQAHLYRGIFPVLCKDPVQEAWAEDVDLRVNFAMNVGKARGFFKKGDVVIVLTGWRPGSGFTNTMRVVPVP
Chain of Pyruvate kinase (Leishmania mexicana) (Q27686 2-499 E452W): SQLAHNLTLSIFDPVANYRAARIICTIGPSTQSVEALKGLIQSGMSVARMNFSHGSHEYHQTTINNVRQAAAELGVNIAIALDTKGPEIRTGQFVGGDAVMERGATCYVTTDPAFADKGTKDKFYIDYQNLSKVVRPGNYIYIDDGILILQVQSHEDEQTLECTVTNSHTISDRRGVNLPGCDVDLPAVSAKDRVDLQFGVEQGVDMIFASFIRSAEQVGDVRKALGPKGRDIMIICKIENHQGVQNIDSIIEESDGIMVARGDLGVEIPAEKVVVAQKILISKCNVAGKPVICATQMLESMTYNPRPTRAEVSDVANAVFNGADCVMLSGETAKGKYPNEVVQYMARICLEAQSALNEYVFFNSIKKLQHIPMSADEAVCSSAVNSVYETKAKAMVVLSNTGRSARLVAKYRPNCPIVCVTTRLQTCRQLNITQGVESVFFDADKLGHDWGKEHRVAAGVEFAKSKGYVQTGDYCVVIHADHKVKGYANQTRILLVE
Chain of Cytochrome P450 2D6 (Homo sapiens) (P10635 whole entry, looked up): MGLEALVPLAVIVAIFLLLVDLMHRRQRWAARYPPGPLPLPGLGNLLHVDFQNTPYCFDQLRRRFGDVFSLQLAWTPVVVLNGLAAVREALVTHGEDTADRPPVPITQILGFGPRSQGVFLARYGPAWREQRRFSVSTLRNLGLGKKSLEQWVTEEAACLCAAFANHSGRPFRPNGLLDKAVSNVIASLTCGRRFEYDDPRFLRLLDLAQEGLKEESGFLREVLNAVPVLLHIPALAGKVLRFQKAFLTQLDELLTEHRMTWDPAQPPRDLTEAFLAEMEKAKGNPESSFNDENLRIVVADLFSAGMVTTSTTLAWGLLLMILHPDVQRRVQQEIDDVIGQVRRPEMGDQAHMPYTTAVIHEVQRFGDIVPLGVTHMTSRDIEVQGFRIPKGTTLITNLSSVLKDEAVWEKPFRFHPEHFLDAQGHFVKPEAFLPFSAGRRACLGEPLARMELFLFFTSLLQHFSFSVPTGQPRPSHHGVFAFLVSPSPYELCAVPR
Chain of Alpha-galactosidase A (Homo sapiens) (P06280 whole entry, looked up): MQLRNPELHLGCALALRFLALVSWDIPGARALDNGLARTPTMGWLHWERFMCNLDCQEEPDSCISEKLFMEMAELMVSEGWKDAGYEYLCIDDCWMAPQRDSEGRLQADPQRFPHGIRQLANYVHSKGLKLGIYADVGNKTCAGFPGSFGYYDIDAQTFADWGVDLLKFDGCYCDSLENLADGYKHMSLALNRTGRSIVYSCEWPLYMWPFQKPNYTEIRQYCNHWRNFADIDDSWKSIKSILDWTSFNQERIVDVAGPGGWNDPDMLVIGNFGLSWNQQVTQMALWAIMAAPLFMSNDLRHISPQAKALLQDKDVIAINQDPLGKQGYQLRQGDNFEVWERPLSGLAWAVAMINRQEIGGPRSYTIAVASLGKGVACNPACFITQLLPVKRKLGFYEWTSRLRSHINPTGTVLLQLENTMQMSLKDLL

Oc1ccc(CNCc2ccccc2)c2cccnc12
inactive: Potency [1] > 11.4 µM | activity change, negative = inhibition [2] -26.9% | activity, negative = inhibition [3] 10.2% | Potency [4] > 46 µM | Potency [5] > 9.22 µM | Potency [6] | Potency [7]
active: Potency [8] 1.58 µM

COc1ccc(C(=O)[C@H](Br)[C@H](Br)C(=O)O)cc1
inactive: Potency [1] > 11.4 µM | Potency [4] > 46 µM | Potency [5] > 9.22 µM | Potency [6] | Potency [7]
active: Potency [9] 3.98 µM

COc1cccc(Nc2ncc3nc(CCc4ccccc4)c(=O)n(C[C@H]4CCCO4)c3n2)c1
inactive: Potency [1] > 11.4 µM | activity change, negative = inhibition [2] -6.15% | activity, negative = inhibition [3] -12.8% | Potency [4] > 9.22 µM | Potency [5] > 46 µM | Potency [6]

CCN(CC)CCN1c2ccccc2Sc2ccc3ccccc3c21
active: Potency [9] 3.98 µM | Potency [8] 0.631 µM
inactive: Potency [1] > 11.4 µM | Potency [4] > 46 µM | Potency [5] > 9.22 µM | Potency [6]

O=C(O)c1[nH]c(=O)[nH]c(=O)c1CN1CCCCC1
inactive: Potency [1] > 11.4 µM | activity change, negative = inhibition [2] 9.91% | activity, negative = inhibition [3] -5.07% | Potency [4] > 46 µM | Potency [5] > 9.22 µM | Potency [6] | Potency [7]

CC[C@H]1C(=O)OC[C@H]1Cc1cncn1C
inactive: Potency [1] > 11.4 µM | Potency [9] | Potency [6] | Potency [7] | outcome [10] | Potency [11] | outcome [12] | outcome [13] | outcome [14] | outcome [15] | Potency [16]

O=C1c2ccccc2-c2cc([N+](=O)[O-])c([N+](=O)[O-])cc21
inactive: Potency [1] > 11.4 µM | Potency [4] > 46 µM | Potency [5] > 9.22 µM | Potency [6] | Potency [7]
active: Potency [9] 0.251 µM

CN1CCN(c2ncc3nc(-c4ccccc4)c(=O)n(Cc4ccc(F)cc4)c3n2)CC1
inactive: Potency [1] > 11.4 µM | Potency [9] | Potency [4] > 9.22 µM | Potency [5] > 46 µM | Potency [6] | Potency [7]

FC(F)(F)c1cccc(-c2nc3nc(Cl)c(Cl)nc3[nH]2)c1
inactive: Potency [1] > 11.4 µM | Potency [4] > 46 µM | Potency [5] > 9.22 µM | Potency [6] | Potency [7] | Potency [17]
active: Potency [9] 0.398 µM
